About 83,000 compounds went through this panel and 20% of them were active in at least one assay; those are over-represented in the sample as a whole.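 48-hour exposure, single concentration, 96-well plates; percent growth endpoint where 0 means no net growth. Active: below 10.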 Values without a mark were called inactive. Calls of active or inactive are those of the source.
system: OVCAR-4 ovarian; assay: NCI-60 one-dose screen, 48 h (100 = growth as untreated, 0 = no growth, -100 = all killed); details: 10 µM unless noted
Experimental: Growth inhibition of the OVCAR-4 human tumor cell line is measured as a screen for anti-cancer activity. Cells are grown in 96 well plates and exposed to the test compound for 48 hours. Compounds are tested at a single concentration, which is 10^-5 M for most compounds. The reported endpoint is percent growth (GI% or GIPRCNT), where numbers from 0 - 100% represent growth inhibition, and numbers from -100% - 0 represent cell death. For example, a value of 40 represents 60% growth inhibition. A value of 0 means no net growth occurred over the course of the experiment. A value of -40 indicates 40% of cells at the beginning of the experiment died by the end of the experiment. A value of -100 means all cells are dead at the end of the experiment.
NCI-60 Human Tumor Cell Lines Screen was performed using the standard one-dose NCI protocol, which is described in more detail at https://dtp.cancer.gov/discovery_development/nci-60/default.htm.
Compounds with GIPRCNT values below 10 were considered active. Activity score was based on GIPRCNT using the following formula: […]
Score is 0 for GIPRCNT values of 100 or above, 50 for GIPRCNT values of 0, and 100 for GIPRCNT values of -100.

Row | Structure (SMILES) | growth
1 | Cc1cc(NCc2cc(Nc3ccnc4cc(Cl)ccc34)ccc2F)nc(N2CCOCC2)n1 | 7.29% (active)
2 | N#Cc1c(-c2cccc(Cl)c2)cc(-c2cccc(Cl)c2)[nH]c1=O | 68.4%
3 | COc1ccc(-c2nc(SCC(=O)Nc3nc(-c4ccccc4)cs3)[nH]c(=O)c2C#N)cc1 | 109%
4 | COc1cc(C2CC(=O)Nc3c2c(C)nn3-c2nc3ccccc3[nH]2)cc2c1OCC(=O)N2 (stereo not given) | 73.2%
5 | COc1ccc(C2CC(c3cccc(OC)c3)=NN2C(=O)c2cc(OC)c(OC)c(OC)c2)cc1 (stereo not given) | 56.6%
6 | Cc1ccc(NCCN(C)C)c2c(=O)c3ccccc3sc12 | 42.4%
7 | COc1ccc(CNC(=O)C(O)C(Cc2ccccc2)NC(=O)c2[nH]c3ccccc3c(=O)c2C)cc1OC (stereo not given) | 111%
8 | Clc1ccc(-c2c3ccc(=[N+]4CCCCC4)cc-3oc3cc(N4CCCCC4)ccc23)cc1 | -82.5% (active)
9 | C#CCOc1nc(C)cc(C)c1C#N | 100%
10 | O=c1cc(-c2ccc(Cl)cc2)[nH]c2ccccc12 | 92.1%
11 | NC(=O)c1ccc[n+]([C@@H]2O[C@H](COP(=O)([O-])OP(=O)(O)OC[C@H]3O[C@@H](n4cnc5c(N)ncnc54)[C@H](O)[C@@H]3O)[C@@H](O)[C@H]2O)c1 | 106%
12 | O=c1c2cc(F)ccc2sc2c(Nc3cccnc3)nc3ccccc3c12 | 105%
13 | FC(F)(F)c1cc(Nc2ccc3cc(OCCCN4CCOCC4)ccc3n2)ccc1Cl | 48.6%
14 | COc1ccc(C2=NN(C(=O)c3cc(OC)c(OC)c(OC)c3)C(c3ccc(Cl)cc3)C2)cc1OC (stereo not given) | 52%
15 | COc1ccc(C(=O)COc2ccc(/C=C3\Oc4ccccc4C3=O)cc2)cc1 | 99.2%
16 | COc1cc(C2CC(c3ccc(Nc4ccnc5cc(Cl)ccc45)cc3)=NN2C=O)cc(OC)c1OC (stereo not given) | 86.3%
17 | COc1cc2nc(Cl)nc(Nc3ccc(S(=O)(=O)Nc4nccs4)cc3)c2cc1OC | 103%
18 | CC1=C([Se]CC(OC(=O)[C@@H](CO)NC(=O)OC(C)(C)C)C(=O)NC(C)(C)C)C(=O)c2ccccc2C1=O (stereo not given in full) | -100% (active)
19 | C=CCOC1=CC(=O)c2ccccc2C1=O | 42.1%
20 | O=C1C=C[C@]2(C[C@@H](c3cccc(C(F)(F)F)c3)O[C@@H](c3cccc(C(F)(F)F)c3)O2)O1 | 48.9%

Row | Structure (SMILES) | growth
21 | CCCCCc1nc2c(c3c1CCCC3)CCCC2 | 70.7%
22 | COc1cc(/C=C/C(=O)c2cccc(-n3cc(-c4ccccc4)[nH]c3=O)c2)ccc1O | 49.1%
23 | O=C(Nc1cccc2c(O)c(N=Nc3ccc(S(=O)(=O)Nc4nccs4)cc3)cc(N=Nc3ccc(S(=O)(=O)Nc4nccs4)cc3)c12)C(Cl)Cl | 90.3%
24 | COc1ccc2[nH]c(O)c(/C=c3/cc4c(c(-c5cc(OC)c(OC)c(OC)c5)n3)=Nc3ccccc3-4)c2c1 | 64.8%
25 | COc1cc(C2CC(=O)Nc3c2c(C)nn3-c2nc3ccccc3[nH]2)c(OC)c2c1OCO2 (stereo not given) | 76%
26 | O=C1/C(=C/c2ccc(Br)cc2)C=C(c2ccccc2)N1CCc1ccccc1 | -17.1% (active)
27 | CCN(CC)c1ccc2nc3c4ccccc4c(=NC(=O)c4ccccc4-c4c5ccc(N(CC)CC)cc5[o+]c5cc(N(CC)CC)ccc45)cc-3oc2c1 | -47.4% (active)
28 | CCCCNC(=O)Oc1ccc2c(=O)c3sc4c(=O)c5ccccc5c(=O)c4c3c(=O)c2c1 | -95.4% (active)
29 | CC(=O)OC[C@H]1OC(Sc2sc(C(=O)c3ccc(Br)cc3)c(N)c2-c2nc3ccccc3s2)[C@H](OC(C)=O)[C@@H](OC(C)=O)[C@@H]1OC(C)=O (stereo not given in full) | 12.9%
30 | COc1ccc(-c2cc(-c3cc(OC)c(OC)c(OC)c3)c(C#N)c(N3CCOCC3)n2)cc1O | 89.6%
31 | O=C(/C=C/c1c(Cl)nc2sccn12)c1nccs1 | 109%
32 | COc1ccc(/C=c2\nc3n(-c4ccccc4)c4nc5c6c(sc5c(=N)n4n-3c2=O)CCCC6)cc1 | 82%
33 | N/C(=N\c1nc2ccccc2s1)NC(=O)Nc1cccc(Cl)c1 | 62.3%
34 | Cc1ccccc1NC(=O)N/C(N)=N/c1nc(C)c(C)s1 | 49.7%
35 | CCCCCCCCCCN(CCCCCCCCCC)CC(=O)c1ccc2cc(Br)c3ccccc3c2c1 | 77.4%
36 | O=C(NC(CSSCC(NC(=O)c1ccccc1)C(=O)O)C(=O)O)c1ccccc1 (stereo not given) | 128%
37 | Cn1cc(-c2csc(-c3cccc(F)c3)n2)c2cccnc21 | -44.8% [100 µM] (active)
38 | Cc1c(O)cc(-c2cnc(N/N=C\c3ccc(Cl)cc3)s2)c(O)c1C | 61.7%
39 | COc1cc(N=Nc2cc(Cc3ccc(N(C)C)cc3)c(N)cc2N(C)C)c2ncccc2c1 | -48.9% (active)
40 | Cc1cc(O)c(C2=NN(c3ccc(S(N)(=O)=O)cc3)C(c3ccccc3Cl)C2)cc1Cl (stereo not given) | 34.3%

Source: PubChem BioAssay (NCI)
